For four compounds, AC50 and outcome results are on record in PubChem BioAssay (EPA / NIEHS).

Calls of active or inactive are those of the source. Rule for the calls: active = hit-call score of the fitted dose curve at least 0.9, where 1 is the maximum; inactive = score below 0.9.

Experiment [1] is described as follows: ATG_CMV_CIS: Attagene CIS-FACTORIAL HepG2 Assay for human CMV (Internal Marker) (AID 2282928).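 Note: endpoint acts as a background internal control marker rather than a target.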 To be noted: HepG2 CMV promoter reporter, transcription factor profiling; actives raise or lower the signal. Put shortly:
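Fluorescence intensity of RT-PCR-derived reporter fragments, resolved by capillary electrophoresis, gives the signal. HepG2 liver cells bearing transfected cis-element reporters were treated 24 h; activity in either direction was fit relative to DMSO-treated controls.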

Experiment [2] is described as follows: ATG_DR4_LXR_CIS: Attagene CIS-FACTORIAL HepG2 Assay for human Liver X Receptor (LXR), DR4 submotif (AID 2282929). The following applies: HepG2 Attagene DR4 cis-reporter, mRNA transcription; actives raise or lower the signal. Put shortly:
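Total RNA from 24 h-treated, MRTU-transfected HepG2 cells underwent reverse transcription, PCR, fluorescent primer extension and restriction digestion before capillary electrophoresis. Both increases and decreases in reporter signal were fitted against DMSO.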

The nature of experiment [3]: ATG_AP_2_CIS: Attagene CIS-FACTORIAL HepG2 Assay for human Activator Protein 2 (AP-2) (AID 2282932). The following applies: HepG2 AP-2 cis-reporter, Attagene transcription factor profiling; actives raise or lower the signal. In a few lines: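 Assay in transfected HepG2 with promoter-regulated reporters, 24 h incubation after dosing. Signal is reporter mRNA fluorescence (RT-PCR, capillary electrophoresis), analysed for both increases and decreases relative to DMSO controls.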

The target in experiment [4] is Transcription factor E2F1 (Homo sapiens) (UniProt Q01094). The experiment can be described thus: ATG_E2F_CIS: Attagene CIS-FACTORIAL HepG2 Assay for human E2F Transcription Factor 1 (AID 2282935). The following applies: HepG2 Attagene cis-reporter, E2F reporter RNA transcripts; actives raise or lower the signal. Put shortly:
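In this cis-factorial format, endogenous factor activity drives transfected reporters in HepG2; transcripts collected at 24 h are quantified by fluorescence after RT-PCR and capillary separation.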

Experiment [5] is described as follows: ATG_M_61_CIS: Attagene CIS-FACTORIAL HepG2 Assay for M61 Transcription Factor (Internal Marker) (AID 2282937). The following applies: HepG2 Attagene CIS-FACTORIAL M61 internal marker reporter; actives raise or lower the signal. Put shortly:
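Transfect HepG2 with MRTUs; dose 24 h; isolate RNA; reverse-transcribe with DNase I treatment; PCR-amplify, FAM-label and cut with HpaI for 2 h at 37 C; resolve by CE. Bidirectional fitting against DMSO.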

A short description of experiment [6]: ATG_EGR_CIS: Attagene CIS-FACTORIAL HepG2 Assay for human Early Growth Response 1 (EGR1) (AID 2282938). The following applies: HepG2 Attagene CIS-FACTORIAL EGR reporter mRNA; actives raise or lower the signal. In a few lines:
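After a 24 h treatment of transiently transfected HepG2 cells, total RNA was reverse-transcribed and reporter sequences PCR-amplified, labelled and run on capillary electrophoresis. Reporters sit under cis-regulatory promoters sensing endogenous factors.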

A short description of experiment [7]: ATG_Ets_CIS: Attagene CIS-FACTORIAL HepG2 Assay for human Erythroblast Transformation Specific (ETS) (AID 2282941). To be noted: HepG2 ETS cis-reporter transcription, actives raise or lower the signal. In a few lines:
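Multiplexed reporter transcript profiling: HepG2, 24 h treatment, total RNA to cDNA, PCR, 6-FAM labelling, HpaI cut, capillary electrophoresis. Gain- or loss-of-signal fitted against DMSO.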

The target in experiment [8] is Hepatocyte nuclear factor 3-beta (Homo sapiens) (UniProt Q9Y261). The experiment can be described thus: ATG_FoxA2_CIS: Attagene CIS-FACTORIAL HepG2 Assay for human Forkhead box A2 (FOXA2) (AID 2282942). To be noted: HepG2 cis-reporter transcription factor activity, 24 h; actives raise or lower the signal. In a few lines:
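24 h dosing of HepG2 bearing cis-reporter constructs; mRNA readout by RT-PCR/CE fluorescence; bidirectional fit, DMSO baseline.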

Experiment [9] is described as follows: ATG_FoxO_CIS: Attagene CIS-FACTORIAL HepG2 Assay for human Forkhead box O (FoxO) (AID 2282943). To be noted: HepG2 Attagene cis-reporter, FoxO element, mRNA; actives raise or lower the signal. In a few lines: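 24 h chemical exposure, HepG2 with transient cis-MRTU transfection. RNA extraction, oligo(dT) RT, reporter-specific PCR, primer-extension labelling, HpaI digestion, CE fragment analysis; bidirectional fit, DMSO baseline.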

Experiment [10] can be described thus: ATG_GATA_CIS: Attagene CIS-FACTORIAL HepG2 Assay for human GATA Binding Protein (AID 2282944). To be noted: HepG2 GATA cis-element reporter, Attagene multiplex mRNA; actives raise or lower the signal. Put shortly:
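HepG2 cells transiently transfected with multiplexed cis-element reporter units measure endogenous GATA activity; after 24 h compound exposure, reporter mRNA quantified by RT-PCR and capillary electrophoresis. Changes fitted in both directions vs DMSO.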

A short description of experiment [11]: ATG_ISRE_CIS: Attagene CIS-FACTORIAL HepG2 Assay for human Interferon Regulatory Factor 1 (IRF1) binding to an Interferon-Stimulated Response Element (ISRE) (AID 2282948). To be noted: HepG2 ISRE cis-reporter (Attagene), mRNA transcription readout; actives raise or lower the signal. Put shortly:
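Signal reflects induction or loss of ISRE-linked reporter mRNA in transiently transfected HepG2 cells after a 24 h treatment, detected by fluorescent RT-PCR fragments on capillary electrophoresis and normalised to DMSO.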

Experiment [12] is described as follows: ATG_M_32_CIS: Attagene CIS-FACTORIAL HepG2 Assay for M32 Transcription Factor (Internal Marker) (AID 2282949).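 Note: background control marker of the multiplexed CIS panel rather than a real target.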 The following applies: HepG2 Attagene cis-factorial M32 reporter, mRNA; actives raise or lower the signal. In a few lines:
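Transient MRTU transfection of HepG2; 24 h compound treatment; TriZol RNA, oligo(dT) RT, reporter PCR, 6-FAM primer extension, HpaI cut, CE. Gain/loss of signal vs DMSO.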

The nature of experiment [13]: ATG_MRE_CIS: Attagene CIS-FACTORIAL HepG2 Assay for human Metal Responsive Element (MRE) (AID 2282954). To be noted: HepG2 MRE cis-reporter transcription, Attagene multiplex; actives raise or lower the signal. In a few lines: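 Readout: capillary electrophoresis of 6-FAM-labelled, HpaI-digested RT-PCR reporter products. System: HepG2 cells carrying transient multiplexed cis reporters, dosed 24 h. Analysis: bidirectional fit, DMSO baseline.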

The target of experiment [14] is Paired box protein Pax-6 (Homo sapiens) (UniProt P26367). Put plainly: ATG_Pax6_CIS: Attagene CIS-FACTORIAL HepG2 Assay for human Paired Box 6 (PAX6) (AID 2282956). To be noted: HepG2 CIS-FACTORIAL PAX6 reporter transcription, RNA readout; actives raise or lower the signal. Put shortly: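 Values derive from bidirectional curve fitting of reporter mRNA signal relative to DMSO. HepG2 cells bearing transfected cis-regulated MRTUs were exposed for 24 h; transcripts were read by RT-PCR and capillary electrophoresis.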
Paired box protein Pax-6 (Homo sapiens), sequence (P26367 whole entry, looked up): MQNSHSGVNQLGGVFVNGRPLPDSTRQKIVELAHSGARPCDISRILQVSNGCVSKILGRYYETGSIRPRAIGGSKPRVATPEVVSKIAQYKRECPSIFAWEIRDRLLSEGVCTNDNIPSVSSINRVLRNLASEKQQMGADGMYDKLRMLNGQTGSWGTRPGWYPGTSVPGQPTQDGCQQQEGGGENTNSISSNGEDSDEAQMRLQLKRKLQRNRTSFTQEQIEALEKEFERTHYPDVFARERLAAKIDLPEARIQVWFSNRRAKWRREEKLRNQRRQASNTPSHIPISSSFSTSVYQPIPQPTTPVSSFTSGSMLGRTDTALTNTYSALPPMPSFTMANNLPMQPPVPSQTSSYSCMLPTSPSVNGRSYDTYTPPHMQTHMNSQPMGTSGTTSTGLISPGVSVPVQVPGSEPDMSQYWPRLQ

Experiment [15] can be described thus: ATG_PXRE_CIS: Attagene CIS-FACTORIAL HepG2 Assay for human Pregnane X Receptor Element (PXRE) (AID 2282957). To be noted: HepG2 Attagene CIS-FACTORIAL PXRE reporter, mRNA; actives raise or lower the signal. In a few lines: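 Endogenous transcription factor activity in HepG2 was gauged through induction of reporter mRNA driven by a cis-regulating promoter element, sampled 24 h post-treatment. Activity was fitted in both directions against DMSO negative control.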

Experiment [16] in a line: ATG_Sox_CIS: Attagene CIS-FACTORIAL HepG2 Assay for human SRY-box transcription factor (SOX) (AID 2282960). The following applies: HepG2 Attagene cis-factorial SOX reporter, mRNA; actives raise or lower the signal. In a few lines:
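HepG2, cis reporter units, 24 h exposure. Reporter mRNA: RT-PCR → FAM labelling → HpaI → CE fluorescence. Bidirectional fit vs DMSO.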

Experiment [17] can be described thus: ATG_SREBP_CIS: Attagene CIS-FACTORIAL HepG2 Assay for human Sterol Regulatory Element Binding (SREBP) (AID 2282962). To be noted: HepG2 Attagene cis-factorial SREBP reporter, mRNA; actives raise or lower the signal. Put shortly: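 Values derive from bidirectional curve fitting with DMSO as baseline. The underlying measurement is reporter mRNA from cis-element-regulated units in transiently transfected HepG2, quantified by RT-PCR and capillary electrophoresis after 24 h exposure.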

A short description of experiment [18]: ATG_TCF_b_cat_CIS: Attagene CIS-FACTORIAL HepG2 Assay for human T-Cell-Factor with beta-catenin (TCF/b-cat) (AID 2282965). To be noted: HepG2 TCF/beta-catenin cis-reporter transcription, actives raise or lower the signal. Put shortly: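 In this cis-format system, transfected HepG2 cells report endogenous transcription factor activity. Readout after 24 h exposure is reporter transcript abundance from RT-PCR and capillary electrophoresis, analysed for gain or loss of signal versus DMSO.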

A short description of experiment [19]: ATG_TAL_CIS: Attagene CIS-FACTORIAL HepG2 Assay for human TAL Basal Promoter (AID 2282966).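 Note: background control endpoint measuring basal TAL promoter reporter mRNA not a specific factor.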 To be noted: HepG2 Attagene cis-factorial TAL promoter reporter; actives raise or lower the signal. Put shortly:
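Endogenous transcription-factor activity is sensed in HepG2 cells through transfected cis-promoter reporter constructs. After 24 h dosing, reporter transcripts are quantified by RT-PCR and capillary electrophoresis. Gain or loss of signal is fitted relative to DMSO.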

A short description of experiment [20]: ATG_TGFb_CIS: Attagene CIS-FACTORIAL HepG2 Assay for human Transforming Growth Factor (TGF) (AID 2282967). The following applies: HepG2 Attagene CIS TGFb reporter, mRNA transcription; actives raise or lower the signal. In a few lines:
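HepG2 cells transiently transfected with cis-promoter-driven multiple reporter units measure endogenous TF activity; reporter mRNA quantified at 24 h by RT-PCR, FAM labeling, HpaI digestion and capillary electrophoresis. Bidirectional fit vs DMSO.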

Transcription factor E2F1 (Homo sapiens), sequence (Q01094 whole entry, looked up): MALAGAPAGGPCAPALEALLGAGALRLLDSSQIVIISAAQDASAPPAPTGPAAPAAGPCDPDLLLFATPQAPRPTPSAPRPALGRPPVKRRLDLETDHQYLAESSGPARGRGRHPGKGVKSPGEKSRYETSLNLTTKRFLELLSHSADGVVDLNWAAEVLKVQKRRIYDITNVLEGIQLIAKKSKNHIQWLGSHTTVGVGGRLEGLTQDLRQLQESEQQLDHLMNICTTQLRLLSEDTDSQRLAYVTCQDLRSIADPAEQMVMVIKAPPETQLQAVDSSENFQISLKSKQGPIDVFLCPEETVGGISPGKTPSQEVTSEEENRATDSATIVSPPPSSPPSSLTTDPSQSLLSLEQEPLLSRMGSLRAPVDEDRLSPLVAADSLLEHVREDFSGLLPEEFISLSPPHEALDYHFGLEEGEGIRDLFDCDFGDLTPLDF
Hepatocyte nuclear factor 3-beta (Homo sapiens), sequence (Q9Y261 whole entry, looked up): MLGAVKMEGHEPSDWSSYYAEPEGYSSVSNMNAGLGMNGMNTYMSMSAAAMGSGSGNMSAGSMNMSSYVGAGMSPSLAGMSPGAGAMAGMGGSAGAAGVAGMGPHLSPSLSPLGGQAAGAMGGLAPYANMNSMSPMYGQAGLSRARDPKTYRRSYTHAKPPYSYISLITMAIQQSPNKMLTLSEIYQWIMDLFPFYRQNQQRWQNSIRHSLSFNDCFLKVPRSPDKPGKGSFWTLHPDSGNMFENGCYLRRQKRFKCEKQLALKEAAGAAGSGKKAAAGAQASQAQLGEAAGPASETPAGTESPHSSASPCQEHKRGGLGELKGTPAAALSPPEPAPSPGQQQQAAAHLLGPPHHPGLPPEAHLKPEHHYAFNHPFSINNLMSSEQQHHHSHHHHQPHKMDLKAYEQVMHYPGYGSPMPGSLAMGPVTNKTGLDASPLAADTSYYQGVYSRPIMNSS

On to `Nc1c(Cl)c(Cl)c(Cl)c(Cl)c1Cl`, for which the AC50 in [1] was 34.2 µM (active); in experiment [15], 15.4 µM (active). The result in experiment [2], in experiment [3], in experiment [4], in experiment [5], in [6] and in experiment [7] was inactive. In addition, the compound was classed as inactive in experiment [8], in experiment [9], in experiment [10], in experiment [11], in experiment [12] and in [13]. For the same compound, the result in experiment [14], in experiment [16], in experiment [17], in experiment [18], in experiment [19] and in experiment [20] was inactive.
Consider `Oc1ccc(Cl)cc1`, for which the outcome in [1], in [2], in experiment [3], in [4], in experiment [5] and in [6] was inactive. In addition, the compound was classed as inactive in experiment [7], in experiment [8], in experiment [9], in [10], in experiment [11] and in experiment [12]. The result in experiment [13], in experiment [14], in [16], in [17], in experiment [18] and in [19] was inactive. The call in experiment [20] was inactive. Also, the AC50 in experiment [15] is 27.9 µM (active).
In the case of `CCCCOC(=O)CCC(=O)OCCCC`, the compound was called inactive in experiment [1], in experiment [2], in experiment [3], in experiment [4], in [5] and in experiment [6]. Further, the result in experiment [7], in [8], in experiment [9], in experiment [10], in experiment [11] and in experiment [12] was inactive. In addition, the compound was classed as inactive in [13], in experiment [14], in experiment [15], in experiment [16], in [17] and in experiment [18]. For the same compound, the outcome in [19] and in experiment [20] was inactive.
For `CCOC(=O)C1OC1(C)c1ccccc1` (stereo not given), the outcome in experiment [1], in experiment [2], in experiment [3], in experiment [4], in experiment [5] and in experiment [6] was inactive. The outcome in experiment [7], in experiment [8], in experiment [9], in experiment [10], in experiment [11] and in [12] was inactive. Moreover, the compound was classed as inactive in experiment [13], in experiment [14], in [16], in [17], in [18] and in experiment [19]. Besides, the compound was called inactive in [20]. For the same compound, the AC50 in [15] is 100 µM (active).
